# The campaign covered roughly 69,000 compounds. About 1,000 (1.4%) showed an effect of 50% or more. What follows is part of a selection rich in strong results, with near analogues and random picks from the rest.
# System: Leishmania donovani
# Test: Leishmania intramacrophage assay
# Format: functional, organism-based
# Design: scale not given: in the data most compounds retested in dose-response had high values
compound,measurement,setting,value
CC(C)Nc1cccc(CC2CCN(C)C2)n1.O=CO (stereo not given),Percent Effect,"30.3 µM, […]",8.612%
Cc1noc(C)c1CC(=O)NCC(C(C)C)N1CCOCC1 (stereo not given),Percent Effect,"30.3 µM, […]",13.16%
CS(=O)(=O)N1C[C@@H]2CC[C@H](C1)N(C(=O)CCc1ccsc1)C2,Percent Effect,"30.3 µM, […]",42.41%
CC(C)C1SCC(=O)Nc2c1cnn2-c1ccc(Cl)cc1 (stereo not given),Percent Effect,"30.3 µM, […]",63.84%
COc1ccc(-n2ncc3c2NC(=O)CSC3C(C)C)cc1 (stereo not given),Percent Effect,"30.3 µM, […]",23.81%
CC(C)C1SCC(=O)Nc2c1cnn2-c1ccc(F)cc1 (stereo not given),Percent Effect,"30.3 µM, […]",-10.63%
Cc1cc(C)c(CNC(=O)N2CCCN(C(=O)C(C)C)CC2)c(C)c1,Percent Effect,"30.3 µM, […]",-55.36%
COc1cc(NC2CCS(=O)(=O)C2)ncn1 (stereo not given),Percent Effect,"30.3 µM, […]",-35.33%
O=C(NCC1CCC1)c1cccc(CN2CCS(=O)(=O)CC2)c1,Percent Effect,"30.3 µM, […]",14.97%
CC(C)(C)NC(=O)c1cccc(CN2CCS(=O)(=O)CC2)c1,Percent Effect,"30.3 µM, […]",61.43%
Cc1nn(C)c(C)c1NC(=O)c1cccc(CN2CCS(=O)(=O)CC2)c1,Percent Effect,"30.3 µM, […]",17.24%
CN1CCO[C@@H]2CN(S(=O)(=O)c3ccccc3)C[C@@H]2C1.O=C(O)C(F)(F)F,Percent Effect,"30.3 µM, […]",29.49%
OCC1CCCN1c1cc(NCCNc2cccnn2)ncn1 (stereo not given),Percent Effect,"30.3 µM, […]",20.93%
OCC1CCCN1c1cc(NCCc2nccs2)ncn1 (stereo not given),Percent Effect,"30.3 µM, […]",55.11%
OCC1CCCN1c1cc(NCCc2ccccn2)ncn1 (stereo not given),Percent Effect,"30.3 µM, […]",47.66%
OCC1CCCN1c1cc(NCc2ccccn2)ncn1 (stereo not given),Percent Effect,"30.3 µM, […]",50.11%
OCC1CCCN1c1cc(NCCc2ccsc2)ncn1 (stereo not given),Percent Effect,"30.3 µM, […]",-26.43%
OCC1CCCN1c1cc(NCCNc2ccccn2)ncn1 (stereo not given),Percent Effect,"30 µM, 30.03 µM",16.04%
NC(=O)[C@@H]1CCCN1C(=O)c1csc(-c2ccc(C(F)(F)F)cc2)n1,Percent Effect,"30.3 µM, […]",24.55%
CNC(=O)c1cc(OC)c(OC)cc1N(C)S(C)(=O)=O,Percent Effect,"30.3 µM, […]",-11.85%
COc1ccc(CCCC(=O)NCc2c(C)noc2C)cc1F,Percent Effect,"30.3 µM, […]",0.2518%
Cc1cc(C)cc(C(=O)NCc2ncnn2C)c1,Percent Effect,"30.3 µM, […]",-3.252%
COC(=O)CCNC(=O)c1nnn(-c2ccc(F)cc2)c1C1CC1,Percent Effect,"30.3 µM, […]",23.19%
COc1cccc(CNCc2ccc(F)cc2Cl)c1O,Percent Effect,"30.3 µM, […]",50.12%
COc1cccc(CNCc2ccccc2Cl)c1O,Percent Effect,"30.3 µM, […]",11.74%
COc1cccc(CNCc2ccc(F)c(Cl)c2)c1O,Percent Effect,"30.3 µM, […]",3.534%
COCCCC(=O)N(C)c1ccc(F)c(Cl)c1,Percent Effect,"30.3 µM, […]",10.71%
O=c1oc(-c2ccc(F)cc2)nn1CN1CCCCC1,Percent Effect,30 µM,11.98%
COCCNC(=O)c1sc(Nc2ccc(Cl)cn2)nc1C,Percent Effect,"30 µM, 30.03 µM",-6.179%
COCC1CN(c2ccc(C)nn2)Cc2cnn(C)c21.O=C(O)C(F)(F)F.O=C(O)C(F)(F)F (stereo not given),Percent Effect,"30.3 µM, […]",1.62%
